High-throughput results from PubChem.
IL-1B inflam inh: inhibitors of inflammasome signaling (IL-1 beta secretion). activity change, % at 57.5 µM. THP-1 LPS/ATP IL-1B secretion, AlphaLISA, 16 h; active compounds read low. 360,000 compounds, 4.7% hits; in the data active = activity change below about -50%; inconclusive = mostly about -30% to -49%
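Secreted IL-1B measured by AlphaLISA bead assay after 16 h compound exposure of THP-1 cells; compounds (final up to 57.5 uM) added 1 h before LPS (250 ng/mL) and ATP (1.25 mM) stimulation; lower signal means less secretion.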
HT1080NT lethal: kills 2HG-producing HT-1080-NT fibrosarcoma cells; HT-1080-NT fibrosarcoma viability, CellTiter-Glo ATP luminescence, 48 h; Potency, µM (titrated, usually from 46.1 µM), inactives show at the highest dose activity, negative = less viability, usual class: cytotoxic; 360,000 compounds, 1.6% hits; AID 686970;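 also: NT is the 2HG producing partner of a matched IDH1 knockdown line; potency is read from the fitted curve at half-maximal effect; 0% = DMSO-treated cells and -100% = media-only wells without cells; nearly all actives have a fitted effect of over 55% in size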
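Viability of the 2HG-overproducing fibrosarcoma line after 48 hours of compound exposure at 37 degrees C was determined by luminescence with CellTiter-Glo, and concentration-effect curves were then fitted and categorized.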
HT1080 IDH1KD tx: toxicity to HT-1080 IDH1 knockdown cells (counter line) | Potency, µM (highest dose often 46.1 µM), for inactives: at the top dose activity, negative = toxicity, usual class: cytotoxic | AID 686971 | 360,000 compounds, 2% hits | HT-1080 IDH1 knockdown viability, ATP luminescence, 48 h;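 also: potency is read from the fitted curve at half-maximal effect; 0% = DMSO wells and -100% = cell-free medium wells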
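Luminescent ATP read-out (CellTiter-Glo, 10 min at room temperature) after 48 h compound exposure at 37 °C gave viability of IDH1-knockdown HT-1080 cells. Activity was normalised to DMSO and cell-free wells, then fitted as concentration-response curves.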
TDP1 cell CPT: growth inhibition of DT40 Tdp1-/-;hTDP1 cells with camptothecin (screen for TDP1 inhibitors). chicken DT40 Tdp1-/-;hTDP1 cells + 20 nM CPT, ATP luminescence, 48 h. Potency, µM (doses to about 46.2 µM), inactives show top-dose activity change, negative = growth inhibition, actives largely listed as inhibitors. 420,000 compounds, 12% hits. AID 686979; also: potency is read from the fitted curve at half-maximal effect; nearly all actives have a fitted effect of over 55% in size
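Chicken DT40 Tdp1-/- cells complemented with human TDP1, 400 cells/well, exposed to compounds plus 20 nM camptothecin for at least 48 h at 37 C; viability read as ATP content by CellTiter-Glo luminescence.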
TDP1 cell noCPT: qHTS for Inhibitors of human tyrosyl-DNA phosphodiesterase 1 (TDP1): qHTS in cells in absence of CPT. DT40 Tdp1-/- hTDP1 cells, no CPT, ATP luminescence, 48 h. Potency, µM (series often up to 46.2 µM), inactives show at the top dose activity change, negative = growth inhibition, actives largely listed as inhibitors. 420,000 compounds, 15% hits. AID 686978, 2013; also: potency is read from the fitted curve at half-maximal effect; nearly all actives have a fitted effect of over 55% in size
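Chicken DT40 Tdp1-/- cells stably complemented with human TDP1 were seeded at 400 cells/well with DMSO in place of 20 nM camptothecin. After compound pinning, cells grew at least 48 hr at 37 °C; viability read by CellTiter-Glo luminescence.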
ELG1 repair inh: blocks ELG1-dependent DNA repair in HEK293T cells; Potency, µM (titrated, usually from 46.1 µM), inactives show top-dose activity change, negative = inhibition, hits mostly inhibitors; HEK293T ELG1-luciferase reporter, luminescence, 16 h; DNA damage induced by 5-fluorouridine; 330,000 compounds, 2.3% hits; AID 504467; also: potency is read from the fitted curve at half-maximal effect; nearly all actives have a fitted effect of over 55% in size
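Quantitative HTS, concentration-response format. 2,000 cells/well co-treated with 5-fluorouridine and compound, 16 hr in 5% CO2 at 37 °C; ONE-Glo luminescence read after 30 min.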
ELG1 Luc conf: human ELG1 repair inhibition, luciferase-tagged ELG1 confirmation. shares compounds with ELG1 repair inh. HEK293T ELG1-luciferase levels, luminescence; cells co-treated with 5-fluorouridine. Potency, µM (series often up to 46.1 µM), for the others: top-dose activity change, negative = inhibition, most hits filed as inhibitors. 670 compounds, 68% hits. AID 624248; also: potency is read from the fitted curve at half-maximal effect; nearly all actives have a fitted effect of over 55% in size
Target sequence (Q96QE3 whole entry, looked up): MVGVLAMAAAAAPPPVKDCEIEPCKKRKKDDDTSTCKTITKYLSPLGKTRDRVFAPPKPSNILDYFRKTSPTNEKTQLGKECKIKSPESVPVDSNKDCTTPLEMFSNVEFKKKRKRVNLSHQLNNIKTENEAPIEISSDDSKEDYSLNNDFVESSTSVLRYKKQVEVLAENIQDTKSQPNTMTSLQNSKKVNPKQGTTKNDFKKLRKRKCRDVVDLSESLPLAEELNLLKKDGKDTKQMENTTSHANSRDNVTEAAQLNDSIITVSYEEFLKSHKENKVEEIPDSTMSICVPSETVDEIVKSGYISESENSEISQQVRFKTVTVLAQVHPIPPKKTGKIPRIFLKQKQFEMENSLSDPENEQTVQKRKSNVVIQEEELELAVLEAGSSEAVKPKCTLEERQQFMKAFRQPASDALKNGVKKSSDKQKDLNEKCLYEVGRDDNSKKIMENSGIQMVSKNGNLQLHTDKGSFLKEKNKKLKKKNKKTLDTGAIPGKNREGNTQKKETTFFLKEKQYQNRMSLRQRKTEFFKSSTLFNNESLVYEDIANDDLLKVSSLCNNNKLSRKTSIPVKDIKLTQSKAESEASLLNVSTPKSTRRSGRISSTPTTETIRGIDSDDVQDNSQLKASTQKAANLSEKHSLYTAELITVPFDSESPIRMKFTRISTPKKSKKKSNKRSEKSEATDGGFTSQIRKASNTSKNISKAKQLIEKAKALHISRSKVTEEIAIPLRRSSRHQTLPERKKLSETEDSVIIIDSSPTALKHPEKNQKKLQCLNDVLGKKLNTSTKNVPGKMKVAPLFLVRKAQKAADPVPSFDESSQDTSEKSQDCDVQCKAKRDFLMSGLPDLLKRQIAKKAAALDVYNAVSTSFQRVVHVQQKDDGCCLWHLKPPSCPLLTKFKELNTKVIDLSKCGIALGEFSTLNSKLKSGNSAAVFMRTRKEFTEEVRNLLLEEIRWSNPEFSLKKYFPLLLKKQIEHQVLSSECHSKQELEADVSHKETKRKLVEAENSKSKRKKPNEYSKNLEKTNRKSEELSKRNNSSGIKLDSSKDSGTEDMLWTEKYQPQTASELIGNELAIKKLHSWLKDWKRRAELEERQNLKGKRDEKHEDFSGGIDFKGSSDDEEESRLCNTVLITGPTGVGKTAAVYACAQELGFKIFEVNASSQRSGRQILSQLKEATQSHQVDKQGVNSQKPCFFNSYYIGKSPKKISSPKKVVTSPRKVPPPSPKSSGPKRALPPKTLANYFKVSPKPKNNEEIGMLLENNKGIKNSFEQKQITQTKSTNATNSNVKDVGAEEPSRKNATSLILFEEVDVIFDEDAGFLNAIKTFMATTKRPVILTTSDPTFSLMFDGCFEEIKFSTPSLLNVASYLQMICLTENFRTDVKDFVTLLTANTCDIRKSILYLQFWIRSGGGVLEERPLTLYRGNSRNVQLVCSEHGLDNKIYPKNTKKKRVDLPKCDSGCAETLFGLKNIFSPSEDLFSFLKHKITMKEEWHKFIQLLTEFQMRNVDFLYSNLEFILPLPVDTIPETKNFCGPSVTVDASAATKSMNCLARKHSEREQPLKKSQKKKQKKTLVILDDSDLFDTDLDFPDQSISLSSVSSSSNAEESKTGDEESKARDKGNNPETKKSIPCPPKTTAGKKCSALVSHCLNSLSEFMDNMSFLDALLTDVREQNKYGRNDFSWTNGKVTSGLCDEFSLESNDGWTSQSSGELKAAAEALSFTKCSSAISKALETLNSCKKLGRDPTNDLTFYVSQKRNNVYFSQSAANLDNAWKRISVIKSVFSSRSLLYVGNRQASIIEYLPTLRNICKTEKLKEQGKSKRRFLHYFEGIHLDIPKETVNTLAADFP
ELG1 MMS Luc: confirmation of human ELG1 repair inhibitors, MMS stimulated | 670 compounds, 53% hits | HEK293T luciferase-tagged ELG1 level, MMS stimulated | Potency, µM (top dose mostly 46.1 µM), without a hit: at the top dose activity change, negative = inhibition, usual class: inhibitors | shares compounds with ELG1 repair inh; also: potency is read from the fitted curve at half-maximal effect; nearly all actives have a fitted effect of over 60% in size
ELG1 5FU viab: confirmation of ELG1 repair inhibitors: viability with 5FU. 670 tested, under 10 active. Potency, µM (titrated, usually from 46.1 µM), for the others: at the highest dose activity change, negative = viability loss, most hits filed as cytotoxic. cell viability with 5-FU, ELG1-dependent repair. shares compounds with ELG1 repair inh;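 also: ELG1-luc HEK293T cells cotreated with 5-fluorouridine at 10 µM final; potency is read from the fitted curve at half-maximal effect; viability measured 16 h after compound addition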
ELG1 MMS cell: confirmation of ELG1 repair inhibitors: viability with MMS; shares compounds with ELG1 repair inh; Cell viability with MMS, ELG1-dependent DNA repair; 670 compounds, 33% hits; AID 624251; Potency, µM (highest dose often 46.1 µM), without a hit: at the highest dose activity change, negative = viability loss, most hits filed as cytotoxic;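 also: ELG1-luc HEK293T cells co-treated with 10 µM MMS; potency is read from the fitted curve at half-maximal effect; viability read 16 h after compound addition; nearly all actives have a fitted effect of over 60% in size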
Cell viab unstim: counter-screen for ELG1 repair inhibitors: unstimulated cell viability | Potency, µM (doses to about 45.9 µM), inactives show at the top dose activity change, negative = loss of viability, usual class: cytotoxic | shares compounds with ELG1 repair inh | 900 compounds, 8% hits | cell viability counter-screen, unstimulated, luminescence;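 also: potency is read from the fitted curve at half-maximal effect; compound exposure lasted 16 hours before reading; nearly all actives have a fitted effect of over 55% in size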
Numbers without * were called inactive; ? = inconclusive; nt = not tested or not shown. Sampled rows, rich in hits. Any-hit rate of the full collection: about 19%. Unless noted, calls follow the shape of the dose curve; as a rule, active = well fitted curve in the direction sought with a large enough effect; inconclusive = small, poorly fitted or top-dose-only effect, or another doubt; inactive = no such curve, though single readings can be large; an effect the other way counts as inactive or inconclusive. Unless noted, % is scaled to controls: 0 for no effect and ±100 for the full control effect.

SMILES	IL-1B inflam inh	HT1080NT lethal	HT1080 IDH1KD tx	TDP1 cell CPT	TDP1 cell noCPT	ELG1 repair inh	ELG1 Luc conf	ELG1 MMS Luc	ELG1 5FU viab	ELG1 MMS cell	Cell viab unstim
CCCOC(=O)c1ccc(OCC(O)Cn2c(C)nc3ccccc32)cc1 (stereo not drawn)	33	2%	-17%	2.6µM*	2.6µM*	1.5µM*	?	1.8µM*	-4%	2µM*	?
CCC(C)(C)C1CCc2nc3ccccc3c(C(=O)OC(C)C(=O)Nc3c(C)n(C)n(-c4ccccc4)c3=O)c2C1 (stereo not drawn)	-22	-25%	-25%	23µM*	?	4.1µM*	2.2µM*	25µM*	?	3%	?
O=C(c1cc2ccccc2o1)N(Cc1nnc(-c2ccccc2Cl)o1)C1CC1	-1	0%	1%	-20%	?	?	nt	nt	nt	nt	nt
Cc1nn(-c2ccc(NC(=O)c3ccncc3)cc2)c(C)c1Cl	?	-17%	?	?	?	4.6µM*	14µM*	2.2µM*	-16%	1.6µM*	16µM*
COc1ccccc1C(=O)Nc1cccc2cccnc12	-28	-8%	-13%	?	?	50%	nt	nt	nt	nt	nt
CCC(CN)CC(C)CCNCC(O)CNCC(C)CC(CC)CN (stereo not drawn)	nt	nt	nt	-1%	3%	nt	nt	nt	nt	nt	nt
CCN(CC)C(=O)[C@H]1C[C@H](CC(=O)NCCCn2ccnc2)C(=O)N2CCc3c([nH]c4cc(CCC(=O)N(C)C)ccc34)[C@]12C	-10	1%	0%	-13%	-10%	15%	nt	nt	nt	nt	nt
COCc1cn(CC[C@@H]2CC[C@@H](NC(=O)Nc3ccc4c(c3)OCO4)[C@@H](CO)O2)nn1	30	10%	27%	4%	-2%	nt	nt	nt	nt	nt	nt
Cc1ccc(C)c(N2CCN(C(=O)CCS(=O)(=O)c3ccc4c(c3)NC(=O)C(C)S4)CC2)c1 (stereo not drawn)	22	-5%	0%	23µM*	15µM*	4.6µM*	13µM*	2µM*	?	2µM*	?
COc1ccc2nc(SCC(=O)N(C)CC(=O)Nc3ccc(F)cc3)[nH]c2c1	21	0%	7%	2%	-6%	21%	nt	nt	nt	nt	nt
CN(Cc1ncc[nH]1)Cc1cn(-c2ccccc2)nc1-c1ccc2c(c1)OCO2	?	-2%	-17%	?	-24%	19%	nt	nt	nt	nt	nt
